Measured values as given in PubChem BioAssay.
Active and inactive are the calls of the source.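 How the source made its calls, unless noted: active means inhibition above 20% together with a positive visual image hit; inconclusive means visual image hit but inhibition not above 20%; inactive means no visual image hit.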

How the values were obtained:
[1] = inhibitors of TNFa-induced NFkB p65 translocation, primary screen, imaging, HUVEC, MLSMR starter and 10KST1 sets (AID 438); settings: HUVEC TNFa-induced p65 nuclear translocation; cell count: measured here: nuclei count (cytotoxicity indicator), at 2.08 µM; inhibition: at 2 µM, stronger effect = higher value, 0% TNFa-plus-vehicle, 100% no-TNFa wells;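 further: compound added about 3h40 before a 20 min TNFalpha stimulation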;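 on inhibition: signal is the nuclear over cytoplasmic p65 intensity ratio per well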
[2] = inhibitors of mutant huntingtin aggregation, primary screen, imaging, exon1htt(103Q)mCFP cells, high-content imaging (AID 483;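 active means visual image review flags a hit and inhibition of aggregation exceeds 20%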;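 further: compound exposure lasted 3 days before fixation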;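 on nuclei count: percent of the per-plate median nuclei count of sample wells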); settings: exon1htt(103Q)mCFP cell line, aggregate imaging, at 2 µM; inhibition of aggregation: stronger effect = higher value; nuclei count: measured here: cell count, toxicity
[3] = inhibitors of E-selectin induction by TNFa, primary screen, imaging, HUVEC, immunofluorescence, MLSMR starter and 10KST1 sets (AID 487;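 active means visually confirmed hit in the image check and inhibition above 20%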;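 on inhibition: signal is fraction of cell area covered by stained E-selectin grains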;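 on nuclei count: 100% = median nuclei count of all wells on the same plate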); settings: HUVEC TNFalpha-induced E-selectin immunofluorescence imaging, at 2 µM; inhibition: stronger effect = higher value; nuclei count: measured here: cell number, toxicity
[4] = target: Voltage-gated potassium channel subunit beta-2 (Rattus norvegicus) (UniProt P62483); test: KvBeta enzyme negative modulators, primary screen, biochemical, NADPH fluorescence (AID 622;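 active means fluorescence slope higher than the sample average by over 3 SD, cut at about -0.22 in these data, passing the limit was not always enough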;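 further: slope of raw intensity against log time taken from 70 to 1610 s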); settings: recombinant KvBeta, 4-cyanobenzaldehyde reduction, at 10 µM, stronger effect = higher value
Sequence of Voltage-gated potassium channel subunit beta-2 (Rattus norvegicus) (P62483 whole entry, looked up): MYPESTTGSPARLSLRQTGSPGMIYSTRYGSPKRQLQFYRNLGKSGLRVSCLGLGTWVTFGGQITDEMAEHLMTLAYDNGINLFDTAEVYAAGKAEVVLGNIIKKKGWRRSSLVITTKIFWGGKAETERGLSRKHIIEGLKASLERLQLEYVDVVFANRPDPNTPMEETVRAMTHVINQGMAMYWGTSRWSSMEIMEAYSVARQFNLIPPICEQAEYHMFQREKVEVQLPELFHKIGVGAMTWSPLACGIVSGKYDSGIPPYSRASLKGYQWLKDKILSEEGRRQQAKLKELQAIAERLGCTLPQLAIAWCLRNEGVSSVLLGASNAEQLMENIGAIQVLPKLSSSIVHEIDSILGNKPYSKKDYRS

[5] = target: Voltage-gated potassium channel subunit beta-2 (Rattus norvegicus) (UniProt P62483); test: KvBeta positive modulators, primary screen, biochemical, NADPH fluorescence (AID 623;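 active means NADPH fluorescence slope more negative than the mean of all samples by about 3 SD, 99.7% confidence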;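 further: fluorescence intensity change per second fitted from 20 to 320 s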); settings: Recombinant KvBeta, NADPH fluorescence decrease slope, 10 min; at 10 µM; stronger effect = lower value
[6] = target: Alpha-2C adrenergic receptor (Homo sapiens) (UniProt P18825); test: modulators of alpha2C/GIRK thallium flux, primary screen, cell-based, HEK293 alpha2C/GIRK1/2 (AID 624;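 active means fluorescence slope after compound addition differing from the mean of all screened samples at 99.7% confidence, in either direction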;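 further: slope of fluorescence ratio to pre-addition baseline per second over 15 to 24 s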); settings: thallium flux BTC fluorescence, at 10 µM, actives lie on both sides
Sequence of Alpha-2C adrenergic receptor (Homo sapiens) (P18825 whole entry, looked up): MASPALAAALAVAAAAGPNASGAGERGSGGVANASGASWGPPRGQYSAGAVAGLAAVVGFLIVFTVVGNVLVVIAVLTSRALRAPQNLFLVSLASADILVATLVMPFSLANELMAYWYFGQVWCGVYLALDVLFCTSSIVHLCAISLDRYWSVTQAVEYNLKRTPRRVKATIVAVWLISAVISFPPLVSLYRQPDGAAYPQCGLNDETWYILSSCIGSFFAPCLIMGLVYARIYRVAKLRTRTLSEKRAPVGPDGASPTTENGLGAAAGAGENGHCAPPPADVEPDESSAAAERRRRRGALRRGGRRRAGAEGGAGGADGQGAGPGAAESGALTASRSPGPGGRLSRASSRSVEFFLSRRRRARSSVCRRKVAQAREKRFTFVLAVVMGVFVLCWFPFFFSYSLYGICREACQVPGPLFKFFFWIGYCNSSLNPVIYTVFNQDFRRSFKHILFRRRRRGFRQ

[7] = inhibitors of Sendai virus-induced IRF3 signaling, primary screen, TLR/RLR signaling modifier project, cell-based, Sendai virus stimulus, luciferase, 10K MLSCN set (AID 602276;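 active means inhibition at or above 50% at 10 µM; inactive means inhibition below 50%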;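 further: firefly luciferase from ISG56 promoter only with Renilla not read in this screen; 0% = Sendai virus plus DMSO and 100% = medium plus DMSO without virus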); settings: HEK293 RL24 IRF3 luciferase reporter, at 10 µM, stronger effect = higher value
[8] = inhibitors of poly I:C-induced TLR3 signaling, primary screen, cell-based, poly I:C stimulus, luciferase, 10K MLSCN set (AID 602277;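 active means inhibition of the reporter signal at or above 50%; inactive means inhibition below 50%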); settings: HEK293-TLR3 RL24 IRF3 luciferase reporter, at 10 µM, stronger effect = higher value

| SMILES | cell count [1] | inhibition [1] | inhibition of aggregation [2] | nuclei count [2] [%] | inhibition [3] | nuclei count [3] [%] | fluorescence slope [4] | NADPH fluorescence slope [5] | slope [6] | inhibition [7] | inhibition [8] |
| --- | --- | --- | --- | --- | --- | --- | --- | --- | --- | --- | --- |
| c1ccc(-c2nc3ccccc3nc2-c2ccccn2)nc1 | 746 | -8.5% (inactive) | 4.8% (inactive) | 93.9 | -17.4% (inactive) | 118 | -0.491 (inactive) | -3.4e-05 (inactive) | 0.0056 (inactive) | 11.1% (inactive) | 14.2% (inactive) |
| CC(C)(C)NC(=O)Cn1nnnc1-c1nonc1N | 433 | 9.2% (inactive) | -5.9% (inactive) | 120 | -94.7% (inactive) | 120 | -0.618 (inactive) | -4.6e-05 (inactive) | 0.00302 (inactive) | -5.7% (inactive) | -10.1% (inactive) |
| CNC(=O)CSc1nnc(-c2cccc(S(=O)(=O)N3CCOCC3)c2)n1-c1ccc(F)cc1 | 474 | 7.2% (inactive) | 13.2% (inactive) | 104 | -18.5% (inactive) | 106 | -0.376 (inactive) | -6.4e-05 (inactive) | 0.00569 (inactive) | 6.45% (inactive) | 26% (inactive) |
| Cc1ccc(C)c2[nH]c(=O)c(CCNC(=O)c3ccc(S(=O)(=O)N(C)C)cc3)cc12 | 596 | 4.3% (inactive) | 15% (inactive) | 125 | -14% (inactive) | 116 | -0.557 (inactive) | -4e-05 (inactive) | 0.00528 (inactive) | 3.79% (inactive) | 22.8% (inactive) |
| COC(=O)C1C(=O)C2=C(CC1C)NC(=O)CC2c1ccccc1 (stereo not drawn) | 285 | -14.6% (inactive) | 14.6% (inactive) | 92.8 | 48.6% (inactive) | 80.1 | -0.388 (inactive) | -4.9e-05 (inactive) | 0.00369 (inactive) | 9.64% (inactive) | 22.4% (inactive) |
| COc1ccc(S(=O)(=O)NCC(c2cccnc2)N2CCN(C)CC2)cc1C (stereo not drawn) | 600 | -1.8% (inactive) | -1.7% (inactive) | 84.8 | 2% (inactive) | 105 | -0.586 (inactive) | -1.6e-05 (inactive) | 0.00609 (inactive) | 4.66% (inactive) | 29.1% (inactive) |
| CCN1CCN(c2nc3c(c(=O)n(C)c(=O)n3C)n2CCSc2ncccn2)CC1 | 295 | -0.5% (inactive) | -7.5% (inactive) | 97.8 | -130% (inactive) | 116 | -0.506 (inactive) | -9.3e-06 (inactive) | 0.00522 (inactive) | 0.292% (inactive) | 13% (inactive) |
| COc1cccc(-c2nnc(SCC(=O)N3CCCc4ccccc43)o2)c1 | 642 | 3.6% (inactive) | -6.3% (inactive) | 100 | -56.4% (inactive) | 109 | -0.378 (inactive) | -5e-05 (inactive) | 0.00375 (inactive) | 5.85% (inactive) | 26.1% (inactive) |
| N#CCCN(Cc1cccnc1)C(=O)Nc1ccc(Cl)c(Cl)c1 | 398 | 3.1% (inactive) | -31.1% (inactive) | 109 | -20.5% (inactive) | 99.6 | -0.449 (inactive) | 5.4e-05 (inactive) | 0.0054 (inactive) | 15.4% (inactive) | 29.1% (inactive) |
| CCSc1nnc(-c2ccc(OC)cc2)o1 | 651 | 11.1% (inactive) | 0% (inactive) | 99.1 | 61.5% (inactive) | 106 | -0.242 (inactive) | -1.2e-05 (inactive) | 0.00568 (inactive) | -34% (inactive) | -118% (inactive) |
| CC1CCN(S(=O)(=O)c2ccc(Br)s2)CC1 | 437 | 13% (inactive) | -1.9% (inactive) | 102 | -79.2% (inactive) | 108 | -0.489 (inactive) | 2.6e-05 (inactive) | 0.00656 (inactive) | 8.6% (inactive) | 20.9% (inactive) |
| COc1ccc2cc(CN(CCO)C(=O)c3ccc(Br)cc3)c(=O)[nH]c2c1 | 333 | 5.3% (inactive) | -21.4% (inactive) | 119 | -33% (inactive) | 118 | -0.613 (inactive) | -4.6e-05 (inactive) | 0.00437 (inactive) | 11.6% (inactive) | 0.693% (inactive) |
| O=C(O)c1ccc2noc(-c3ccccc3)c2c1 | 755 | -8.7% (inactive) | 16.9% (inactive) | 103 | -15% (inactive) | 123 | -0.378 (inactive) | -3.4e-05 (inactive) | 0.00344 (inactive) | -20.8% (inactive) | -49.6% (inactive) |
| O=C(NCCN1CCOCC1)C1CCC(=O)N1Cc1ccccc1Cl (stereo not drawn) | 648 | -11.4% (inactive) | 7.5% (inactive) | 92.1 | 6.7% (inactive) | 87.7 | -0.512 (inactive) | 2e-07 (inactive) | 0.00614 (inactive) | 10.4% (inactive) | 21% (inactive) |
| COc1ccc(CNS(=O)(=O)c2ccc3oc(C(=O)O)c(C)c3c2)cc1 | 624 | -4.4% (inactive) | -6% (inactive) | 75.2 | -31.4% (inactive) | 114 | -0.466 (inactive) | 8.2e-05 (inactive) | 0.00607 (inactive) | 15.6% (inactive) | 20.3% (inactive) |
| O=S(=O)(Nc1cccnc1)c1ccc2c(c1)OCCO2 | 337 | 10.2% (inactive) | 5.2% (inactive) | 88.2 | 16.8% (inactive) | 92 | -0.393 (inactive) | -4.2e-05 (inactive) | 0.00465 (inactive) | 13.5% (inactive) | 17.6% (inactive) |
| COc1ccc(CNC(=O)C(c2ccco2)N(Cc2cccs2)C(=O)Cc2cccs2)cc1 (stereo not drawn) | 658 | 9.5% (inactive) | -14.3% (inactive) | 107 | -44.5% (inactive) | 105 | -0.6 (inactive) | -8.4e-06 (inactive) | 0.00565 (inactive) | 13.1% (inactive) | 28.3% (inactive) |
| O=C(NCC1CCCO1)c1cccc(N2C(=O)C3C4C=CC(C4)C3C2=O)c1 (stereo not drawn) | 628 | 8.8% (inactive) | 0% (inactive) | 101 | -16.1% (inactive) | 118 | -0.42 (inactive) | -4e-05 (inactive) | 0.00583 (inactive) | 8.37% (inactive) | 10.8% (inactive) |
| O=C(CSc1nnnn1C1CCCC1)NCc1ccc2c(c1)OCO2 | 816 | -13.2% (inactive) | 3% (inactive) | 87.9 | -15.5% (inactive) | 138 | -0.475 (inactive) | -4.8e-05 (inactive) | 0.00594 (inactive) | 1% (inactive) | 22.3% (inactive) |
| CCOC(=O)c1ccc(-n2c(C)nc3c(cnn3-c3ccccc3C)c2=O)cc1 | 654 | 6.9% (inactive) | -46.9% (inactive) | 102 | 11.9% (inactive) | 108 | -0.543 (inactive) | -6.1e-06 (inactive) | 0.00553 (inactive) | -2.92% (inactive) | 3.65% (inactive) |
| Cc1nc(SCc2ccc(Br)cc2)[nH]c(=O)c1C | 755 | 0.8% (inactive) | -11.8% (inactive) | 76.4 | -44.8% (inactive) | 117 | -0.452 (inactive) | -2.5e-05 (inactive) | 0.00691 (inactive) | 3.06% (inactive) | 29.5% (inactive) |
| COc1ccc(-c2nnc(SCC(=O)Nc3cc(C)on3)n2C)cc1OC | 364 | 2.6% (inactive) | -9.8% (inactive) | 87.3 | -12.1% (inactive) | 108 | -0.473 (inactive) | -1.3e-05 (inactive) | 0.00613 (inactive) | -4.06% (inactive) | 25% (inactive) |
| Cc1sc2ncnc(SCC(=O)N3CCCC3)c2c1C | 369 | 3.5% (inactive) | -6.6% (inactive) | 112 | -32.3% (inactive) | 108 | -0.433 (inactive) | -0.000107 (inactive) | 0.00701 (inactive) | 8.17% (inactive) | 6.41% (inactive) |
| COC(=O)c1ccc(Oc2nc(NC(C)C)nc(N(C)C)n2)cc1 | 632 | 28.3% (inactive) | -21.7% (inactive) | 94.4 | -112% (inactive) | 106 | -0.468 (inactive) | 2.5e-05 (inactive) | 0.00595 (inactive) | -2.9% (inactive) | 15.7% (inactive) |
| COc1ccccc1N1CCN(C/C(O)=C(\C#N)c2nc(-c3ccccc3)cs2)CC1 | 475 | -3.4% (inactive) | -1.4% (inactive) | 114 | -33.4% (inactive) | 119 | -0.56 (inactive) | 4.6e-05 (inactive) | 0.00548 (inactive) | -9.12% (inactive) | -1.83% (inactive) |
| COC(=O)C1=C(N)OC2=C(C(=O)CCC2)C1c1cccs1 (stereo not drawn) | 491 | 3.2% (inactive) | 27.3% (inactive) | 52 | 44.1% (inactive) | 103 | -0.49 (inactive) | -3.8e-05 (inactive) | 0.00743 (inactive) | 2.58% (inactive) | 21.7% (inactive) |
| CC(=O)c1c(O)cc(C)n(Nc2nc(C)cc(C)n2)c1=O | 625 | -12.1% (inactive) | -23.4% (inactive) | 91.3 | 28.7% (inactive) | 91.8 | -0.343 (inactive) | -5.3e-05 (inactive) | 0.00406 (inactive) | -1.56% (inactive) | -18.7% (inactive) |
| Cc1cc(C(=O)Nc2nnc(C(F)(F)F)s2)no1 | 342 | -4.7% (inactive) | -8% (inactive) | 98 | -25.5% (inactive) | 106 | -0.447 (inactive) | 1.8e-05 (inactive) | 0.00633 (inactive) | -1.51% (inactive) | -19.4% (inactive) |
